Autofluor counter: counter-screen for toxin protease inhibitors: compound fluorescence; 360,000 compounds, 3.1% hits; fluorescence intensity (test concentration not listed); compound autofluorescence counterscreen, microsphere flow cytometry; active compounds read high; in the data active = fluorescence intensity above about 16000; inconclusive = no clear call, values can overlap the other calls
GDH-TPI counter: counter-screen for M. tuberculosis FBA inhibitors: GDH-TPI coupled enzymes. GDH-TPI coupled enzyme counterscreen, NADH absorbance. inhibition, % at 4.8 µM. 360,000 compounds, 1.2% hits. AID 588335; in the data active = inhibition above about 30%;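 also: 0% = DMSO wells and 100% = wells lacking the enzyme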
BoNT-A LC inh2: blocks Botulinum neurotoxin A light chain protease. multiplex microsphere protease substrate cleavage, flow cytometry. inhibition, % at 10 µM. 360,000 compounds, 0.17% hits; also: plate controls were buffer without enzyme for full effect and enzyme alone for no effect
FBA Mtb inh: inhibitors of M. tuberculosis fructose-bisphosphate aldolase; 360,000 compounds, 2.3% hits; P9WQA3; AID 588726; inhibition, % at 1 µM; purified M. tuberculosis FBA, fluorescence read-out; in the data active = inhibition above about 27%;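 also: 0% = vehicle and 100% = reference inhibitor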
Anthrax LF inh2: inhibitors of Bacillus anthracis lethal factor protease. 360,000 compounds, 0.12% hits. multiplex microsphere protease cleavage assay, LF. P15917. inhibition, % at 10 µM; also: plate controls were buffer without enzyme for full effect and enzyme alone for no effect
Target sequence (P15917 whole entry, looked up): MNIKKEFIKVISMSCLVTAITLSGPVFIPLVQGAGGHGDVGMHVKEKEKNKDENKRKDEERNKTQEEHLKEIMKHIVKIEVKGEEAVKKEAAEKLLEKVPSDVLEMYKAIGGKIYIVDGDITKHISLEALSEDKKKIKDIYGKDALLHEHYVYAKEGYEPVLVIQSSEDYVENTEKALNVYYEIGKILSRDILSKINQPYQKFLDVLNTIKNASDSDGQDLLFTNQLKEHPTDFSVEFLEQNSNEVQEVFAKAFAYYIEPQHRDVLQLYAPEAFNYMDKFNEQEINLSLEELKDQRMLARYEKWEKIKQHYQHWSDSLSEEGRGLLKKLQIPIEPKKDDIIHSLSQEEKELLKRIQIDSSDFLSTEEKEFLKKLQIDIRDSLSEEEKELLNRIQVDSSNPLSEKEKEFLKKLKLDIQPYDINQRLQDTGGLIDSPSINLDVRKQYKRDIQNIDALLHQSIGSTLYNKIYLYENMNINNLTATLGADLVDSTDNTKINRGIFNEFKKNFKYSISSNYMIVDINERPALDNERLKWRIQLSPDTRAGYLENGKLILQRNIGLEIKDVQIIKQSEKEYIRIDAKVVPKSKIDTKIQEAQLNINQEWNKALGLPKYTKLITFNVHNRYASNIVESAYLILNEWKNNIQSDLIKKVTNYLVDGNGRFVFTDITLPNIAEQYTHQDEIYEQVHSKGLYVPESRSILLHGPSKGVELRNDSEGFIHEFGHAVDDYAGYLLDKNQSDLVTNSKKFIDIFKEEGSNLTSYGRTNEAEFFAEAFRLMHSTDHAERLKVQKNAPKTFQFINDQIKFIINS
BoNT-F LC inh: inhibitors of Botulinum neurotoxin F light chain protease. inhibition, % at 10 µM. 360,000 compounds, 0.22% hits. Multiplex microsphere protease cleavage assay, flow cytometry. AID 588497; in the data active = inhibition above about 35%, passing the limit was not always enough; inconclusive = no clear call, values can overlap the other calls; also: plate controls were buffer without enzyme for full effect and enzyme alone for no effect
An asterisk follows results filed as active; u = inconclusive; x = no result given; + = active, no number. The list is not random: actives were taken first. Their share in the collection is about 6.6%. Rule as the data show it, unless noted: active = inhibition above about 30%; inconclusive = no clear call, values can overlap the other calls; inactive = below that.

SMILES | Autofluor counter | GDH-TPI counter | BoNT-A LC inh2 | FBA Mtb inh | Anthrax LF inh2 | BoNT-F LC inh
CCOc1ncccc1C(=O)OCC(=O)c1cccc(Br)c1 | 2651 | 3 | 0 | -1 | 0 | 0
O=C(c1ccc(F)cc1)N1CCCC(N2CCN(Cc3ccc4c(c3)OCO4)CC2)C1 (stereo not drawn) | 4442 | 6 | -1 | -1 | 1 | -7
Cc1cccn2cc(-c3ccc(S(=O)(=O)N4CCCCC4)cc3)nc12 | 4319 | 8 | 1 | 135* | 1 | 4
Cc1ccc(S(=O)(=O)/N=C(\Sc2ccccc2)c2ccccc2)cc1 | 24784* | 0 | -2 | 2 | 0 | -6
O=C(Nc1cccc(C(=O)O)c1)/C(=C\c1ccccc1)NC(=O)c1ccccc1 | 4958 | 1 | -1 | -2 | 0 | -3
CC#CCCCC(=O)Nc1cc(OC)nc(OC)n1 | 22745* | 5 | 2 | -4 | -1 | 4
CCOC(=O)/C(=C\C=C\c1ccccc1)NC(=O)c1ccccc1 | 2098 | 67* | 0 | 3 | 1 | -2
CCN(CC)S(=O)(=O)c1ccc(C)c(NC(=O)CN2CCN(C)CC2)c1 | 4293 | -14 | 3 | 2 | -1 | 0
Cc1ccc(-n2[nH]c(C)c(/C=N/NC(=O)c3ccc(O)cc3O)c2=O)cc1 | 2801 | 23 | 0 | 8 | -7 | -2
COc1ccc(NC(=O)COC(=O)Cc2c(F)cccc2Cl)cc1OC | 4665 | -1 | 0 | 0 | 7 | -11
CN(/C=C/C(=O)C(F)(F)F)Cc1ccccc1 | 24286* | 32* | -2 | -1 | -2 | -4
Cc1cc(N(CN2CCCC2=O)C(=O)c2ccc(OC(C)C)cc2)no1 | 4922 | -3 | -6 | 4 | -6 | -24
CN(C)c1oc(-c2ccccc2F)nc1C#N | 5031 | 22 | -2 | + | -16 | -11
CCOC(=O)N1CCN(C(=O)CSCc2nc(-c3ccccc3C)oc2C)CC1 | 16597* | -1 | -1 | -1 | -4 | -3
COc1cccc(CN2CCC(C(=O)NC(C)c3cccc4ccccc34)CC2)c1 (stereo not drawn) | 4168 | 6 | 0 | -3 | -9 | -12
COc1cccc(Nc2nnc(SCc3cc([N+](=O)[O-])cc4c3OCOC4)s2)c1 | 2093 | 24 | 0 | -2 | -1 | 7
CCOC(=O)C1CCN(C(=O)CSc2nccc(C)n2)CC1 | 3890 | -2 | 1 | 1 | -6 | -4
Cn1c(=O)[nH]c(=O)c2c1nc(Br)n2CCSc1nnnn1-c1ccccc1 | 11588 | -4 | -2 | -3 | -2 | -6
COCCNC(=O)c1cccc2c(-c3ccnn3C)coc12 | 3852 | -2 | 0 | -1 | -2 | -4
Cn1ncc2c(=O)[nH]nnc21 | 3661 | 0 | 0 | 1 | 1 | 4
CCCCc1nc(C(N)=O)c2[nH]c(=O)n(-c3ccc(OC)cc3OC)c2n1 | 6043 | 9 | -3 | 3 | -1 | -4
C/C(=N\Nc1ccc(Cl)c(C(=O)O)c1)c1cccc([N+](=O)[O-])c1 | u | 42* | -1 | -5 | -2 | -2
O=C(N/N=C/c1ccc(Br)o1)c1ccc2c(c1)OCCO2 | 2280 | 41* | -5 | 1 | -1 | -32
COc1ccc(/C=C(\CC(=O)O)c2nc3ccccc3s2)cc1O | 3317 | 18 | 0 | 2 | -2 | -1
CCCCCCCCN1[C@@H](CC(=O)O)c2ccc(C(F)(F)F)cc2S1(=O)=O | 4280 | 9 | 0 | -3 | 9 | 7
CCC(=O)Nc1nc(-c2ccccc2)ns1 | 21302* | -8 | 2 | -2 | -2 | 2
Cc1ccc(-n2cnc3c(sc4nc(N5CCOCC5)c5c(c43)CCCC5)c2=O)cc1 | 6150 | -4 | -1 | 0 | -6 | -4
COc1ccc(-c2nc(C#N)c(N3CCCCC3)o2)cc1 | 3499 | 6 | 1 | + | 8 | 1
CCc1ccc(N/C(SCc2ccccc2C)=C(/C#N)C(=O)NCc2ccco2)cc1 | 17346* | 17 | -2 | -2 | -5 | -4
